# From PubChem BioAssay (NCI)
# The panel holds about 79,000 compounds, 15% with a hit somewhere; the sample as a whole holds those more often. A number with no mark means an inactive call. Calls of active or inactive are those of the source. Cut-off read from the data, not from the text of the source: active = growth inhibition above about 70%; inactive = the rest.
# What was measured:
# [1] = NCI Yeast Anticancer Drug Screen. Data for the rad50 strain (AID 155);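 note: 0% = growth of vehicle-only cultures of the same strain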; conditions: S. cerevisiae rad50 strain growth inhibition, stronger effect = higher value
# How it was run: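 Readout: growth inhibition relative to vehicle-treated cultures. Compound exposure was carried out in a genetically defined yeast strain deficient in DNA damage repair.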
# [2] = NCI Yeast Anticancer Drug Screen. Data for the mec2-1 strain (AID 157); conditions: S. cerevisiae mec2-1 strain, stronger effect = higher value
# How it was run: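 Using mec2-1 yeast: add compound, measure growth, express inhibition versus vehicle-treated cultures.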
# [3] = NCI Yeast Anticancer Drug Screen. Data for the sgs1 mgt1 strain (AID 161);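 note: 0% = growth of cultures given vehicle only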; conditions: S. cerevisiae sgs1 mgt1 strain, stronger effect = higher value
# How it was run: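 Percent growth inhibition was derived by comparing compound-exposed mutant yeast with vehicle-exposed cultures. The strain carries alterations in DNA damage repair.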
# [4] = NCI Yeast Anticancer Drug Screen. Data for the cln2 rad14 strain (AID 165);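 note: 0% = growth equal to vehicle treated cultures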; conditions: S. cerevisiae cln2 rad14 strain, stronger effect = higher value
# How it was run: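 Yeast strain cln2 rad14, bearing defects in cell cycle control and DNA repair, serves as the test system; values reflect growth inhibition compared with vehicle.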
# [5] = NCI Yeast Anticancer Drug Screen. Data for the bub3 strain (AID 167); conditions: S. cerevisiae bub3 mutant strain, stronger effect = higher value
# How it was run: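 Readout: yeast growth inhibition, expressed relative to vehicle-only wells. The test organism is a mutant strain from a panel with lesions in DNA repair or checkpoint genes.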
# [6] = NCI Yeast Anticancer Drug Screen. Data for the mlh1 rad18 strain (AID 175); conditions: S. cerevisiae mlh1 rad18 strain growth inhibition, stronger effect = higher value
# How it was run: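 Steps: expose repair-defective yeast to compound; measure growth; express inhibition against vehicle-treated controls.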
# [7] = at 5.0 µM (retest, dose inferred, filed as 0.5)
# [8] = at 50.0 µM (retest, dose inferred, filed as 5.0)
Structure (SMILES),"growth inhibition [1, 7]","growth inhibition [1, 8]",growth inhibition ([1]; at 50.0 µM),"growth inhibition [2, 7]","growth inhibition [2, 8]",growth inhibition ([2]; at 50.0 µM),"growth inhibition [3, 7]","growth inhibition [3, 8]",growth inhibition ([3]; at 50.0 µM),"growth inhibition [4, 7]","growth inhibition [4, 8]",growth inhibition ([4]; at 50.0 µM),"growth inhibition [5, 7]","growth inhibition [5, 8]",growth inhibition ([5]; at 50.0 µM),"growth inhibition [6, 7]","growth inhibition [6, 8]",growth inhibition ([6]; at 50.0 µM)
COc1ccc(/C=C2\CN(C)C/C(=C\c3ccc(OC)c(OC)c3OC)C2=O)c(OC)c1OC,27%,96% (active),85.4% (active),1%,97% (active),93.5% (active),7%,98% (active),92% (active),7%,86% (active),91.2% (active),14%,96% (active),95.8% (active),-4%,97% (active),91.3% (active)
C[n+]1c(/C=C/c2ccccc2Cl)sc2ccccc21,83% (active),96% (active),97.2% (active),99% (active),99% (active),94.2% (active),52%,88% (active),98.2% (active),59%,92% (active),98.5% (active),98% (active),98% (active),89.5% (active),98% (active),98% (active),98.7% (active)
CN(C)c1ccc(/C=C2/Oc3ccc(Cl)cc3C2=O)cc1,-2%,98% (active),87.8% (active),25%,98% (active),90.7% (active),-5%,97% (active),89.5% (active),28%,97% (active),89% (active),-24%,98% (active),89.9% (active),19%,97% (active),86% (active)
N#CSCC(=O)c1ccccc1,93% (active),98% (active),98.8% (active),95% (active),99% (active),99.2% (active),95% (active),98% (active),97.5% (active),87% (active),99% (active),97.2% (active),94% (active),98% (active),99% (active),92% (active),98% (active),98.6% (active)
CCCCCCCCCCNCCSSCCNC(C)=O,89% (active),98% (active),99.2% (active),87% (active),99% (active),99.4% (active),97% (active),99% (active),99.3% (active),79% (active),92% (active),98.4% (active),90% (active),98% (active),99.5% (active),90% (active),99% (active),99.3% (active)
C1=CN2C(c3ccccc3)=NN(c3ccccc3)[C@@H]2c2ccccc21,-4%,70% (active),60.6%,-6%,53%,42%,-3%,50%,56.3%,0%,22%,27.8%,1%,79% (active),59.5%,2%,72% (active),54.8%
O=NNc1ncc(Sc2ccccc2)nc1Sc1ccccc1,-14%,-8%,-0.45%,-11%,13%,-24.9%,-3%,20%,45.5%,3%,11%,15.5%,-13%,-11%,-9.1%,4%,12%,71.8% (active)
COc1cc2c(cc1OC)c1c(OC)c(OC)cc3c1c1c2sc(=S)n1CC3,4%,59%,93% (active),14%,46%,96.9% (active),11%,55%,96.1% (active),5%,14%,93.8% (active),4%,33%,95.4% (active),5%,53%,99% (active)
OC(c1ccccc1)(C(F)(F)F)C(O)(c1ccccc1)C(F)(F)F (centres undefined),77% (active),99% (active),94.4% (active),57%,99% (active),89.2% (active),87% (active),99% (active),89.7% (active),57%,99% (active),90.5% (active),76% (active),99% (active),81.6% (active),85% (active),99% (active),95.5% (active)
O=C(Nc1c(Cl)cccc1Cl)OCc1ccc2c(c1)OCO2,46%,54%,35.8%,33%,32%,48.6%,44%,53%,50%,33%,43%,14.3%,46%,73% (active),43%,41%,42%,35.9%
O=C(O)C1CCc2ccc3ccccc3c2C1c1cccc2ccccc12 (centres undefined),42%,98% (active),98.1% (active),36%,98% (active),98% (active),32%,98% (active),97.7% (active),61%,98% (active),97% (active),40%,98% (active),97% (active),52%,98% (active),98% (active)
COc1ccc(CN2CCCN(Cc3ccc(OC)cc3OC)C2c2cc(Cl)ccc2O)c(OC)c1,7%,87% (active),40.6%,19%,98% (active),51.4%,2%,88% (active),32.8%,0%,50%,15.7%,-1%,91% (active),5.1%,17%,97% (active),42%
O=C(CNc1cccc(Cl)c1)Nn1c(-c2ccccc2)nc2ccccc2c1=O,7%,88% (active),92% (active),-1%,69%,87.7% (active),4%,59%,95.2% (active),16%,74% (active),90.6% (active),22%,87% (active),96% (active),4%,86% (active),96.7% (active)
CC[N+](CC)(CC)Cc1ccc(C[N+](CC)(CC)CC)cc1,8%,-4%,16.9%,1%,-2%,54.2%,6%,-15%,-0.8%,4%,7%,92.4% (active),5%,-4%,95.5% (active),2%,-4%,17.4%
Nc1ccc(Cl)c2cccnc12,11%,92% (active),97.5% (active),4%,94% (active),35.5%,5%,89% (active),86.7% (active),0%,46%,87.2% (active),0%,90% (active),15.2%,7%,94% (active),91.9% (active)
CCc1nc(N)nc(N)c1-c1ccc(N2CCCCC2)c([N+](=O)[O-])c1,3%,8%,31.3%,6%,4%,56.8%,1%,3%,13.3%,-6%,6%,72.2% (active),-1%,-2%,91.7% (active),-1%,0%,51%
O=C1C(Cl)C(c2cc(Br)cc(Br)c2O)N1n1cnc2ccccc2c1=O (centres undefined),15%,96% (active),89.8% (active),35%,94% (active),86.7% (active),25%,98% (active),94.5% (active),-16%,87% (active),59.2%,22%,98% (active),93% (active),20%,98% (active),97.7% (active)
CC(C)(C)Oc1ccc(CC(NC(=O)OCC2c3ccccc3-c3ccccc32)C(=O)O)cc1 (centres undefined),9%,95% (active),90.6% (active),-11%,97% (active),93.2% (active),-9%,98% (active),90.5% (active),33%,96% (active),91.7% (active),-7%,97% (active),89.2% (active),-3%,96% (active),90.3% (active)
